# Bioassay records from PubChem.
# Hits are enriched below; roughly 11% of the tested compounds scored in any of these assays.
# KDM4E inh: blocks human JMJD2E demethylase activity | JMJD2E catalytic domain, FDH-coupled NADH fluorescence (FDH is formaldehyde dehydrogenase) | Potency, µM (titrated, usually from 57.1 µM), for inactives: top-dose activity change, negative = inhibition, usual class: inhibitors | 1.6% of 230,000 active | AID 2147;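 note: potency is the fitted concentration of half-maximal effect; 0% = wells with enzyme and -100% = buffer wells without enzyme; nearly all actives have a fitted effect of over 50% in size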
# Target sequence (B2RXH2 1-337 limits assumed): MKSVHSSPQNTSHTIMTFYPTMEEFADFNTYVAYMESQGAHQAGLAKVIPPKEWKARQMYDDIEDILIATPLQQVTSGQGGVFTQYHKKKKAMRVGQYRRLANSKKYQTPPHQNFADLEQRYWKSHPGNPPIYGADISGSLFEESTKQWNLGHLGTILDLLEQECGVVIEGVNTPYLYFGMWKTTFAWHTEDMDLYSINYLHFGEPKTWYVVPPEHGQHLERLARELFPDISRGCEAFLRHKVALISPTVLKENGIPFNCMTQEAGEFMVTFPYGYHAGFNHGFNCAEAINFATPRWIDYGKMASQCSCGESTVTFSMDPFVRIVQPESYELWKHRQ
# PNC inhibitor: perinucleolar compartment assembly inhibition | PC3M PTB-GFP, PNC prevalence imaging, 16 h; stronger effect = lower value | activity change (PNC), negative = inhibition, % at 10 µM | 3.1% of 140,000 active | AID 2417;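 active = readout at or below -70, meaning at least 70% loss of cells showing the perinucleolar compartment, a nuclear body marking cancer cells; inconclusive = readout between -30 and a set limit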;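 note: plate controls were DMSO wells for no effect and camptothecin positive control wells for full effect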
#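 PC3M cells stably expressing PTB-GFP, 750–1000 cells/well, treated 16 h at 37 °C with compound (23 nl of library stock), in duplicate. After paraformaldehyde fixation and Hoechst stain, imaged at 20x; PNC prevalence scored by image analysis.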
# ALDH1A1 block: ALDH1A1 (human) enzyme inhibition | P00352 | Purified ALDH1A1, NADH fluorescence, propionaldehyde substrate | Potency, µM (doses to about 75.3 µM), for the others: top-dose activity, negative = inhibition, usual class: inhibitors | 7.3% of 220,000 active;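 note: potency is the fitted concentration of half-maximal effect; plate controls were no enzyme wells and a reference inhibitor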
# HPGD block: HPGD (human) dehydrogenase inhibition; P15428; purified HPGD, NADH fluorescence kinetic, PGE2 substrate; Potency, µM, without a hit: at the top dose activity change, negative = inhibition, usual class: inhibitors; 4.3% of 150,000 active; AID 894; note: potency is the fitted concentration of half-maximal effect
# Target sequence (P15428 whole entry, looked up): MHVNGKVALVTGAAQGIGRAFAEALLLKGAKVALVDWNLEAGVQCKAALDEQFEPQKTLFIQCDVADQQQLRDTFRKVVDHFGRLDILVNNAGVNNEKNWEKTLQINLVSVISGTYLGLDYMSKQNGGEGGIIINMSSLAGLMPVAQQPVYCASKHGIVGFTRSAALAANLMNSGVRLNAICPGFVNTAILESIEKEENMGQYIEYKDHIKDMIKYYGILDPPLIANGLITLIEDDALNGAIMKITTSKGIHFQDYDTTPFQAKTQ
#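 20 nM HPGD preincubated 15 min at room temperature with compound in 50 mM Tris-HCl pH 8, 0.01% Tween 20. Started with 1 mM NAD+ and 30 uM prostaglandin E2; NADH fluorescence (360/450 nm) read 5 times over 30-s intervals, last minus first.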
# Active calls of the source: *; ? = inconclusive; / = no result shown; [ ] = remark or other dose. Unless noted, calls come from the whole dose curve; as a rule, active = well fitted inhibition curve with a large enough effect (not every such curve was filed as active); inconclusive = small, poorly fitted or top-dose-only effect, or another doubt; inactive = no such curve, though single readings can be large or run the other way. Unless noted, % is set by controls: 0 for no effect and ±100 for the full control effect.
SMILES,KDM4E inh,PNC inhibitor,ALDH1A1 block,HPGD block
COC(=O)c1ccccc1O,/,/,-0.8%,-1.6%
Cc1ccc(SCC(=O)NC(=O)NCc2ccco2)cc1C,-4.2%,7.1,-5.4%,-2.8%
N#Cc1ccc(N2C(=O)[C@@H]3C(C(=O)c4cnccn4)=NN[C@@H]3C2=O)cc1,?,/,14.1µM*,/
O=C(Nc1cccc(S(=O)(=O)N2CCOCC2)c1)c1cc2c(s1)CCC2,-8.4%,?,3.16µM*,-9.1%
CC(NC(=O)NC(N)=O)(C(F)(F)F)C(F)(F)F,6.8%,-108.8*,-0.3%,-4.5%
CC(C)Cc1cc(C(=O)Nc2cc(Cl)ccc2Cl)no1,-6.3%,6.9,-5.0%,14.1µM*
CC(=O)N1CCC2(CCCN(c3cccc(-c4ccccc4)c3)C2)CC1,/,/,?,-22.2%
Cc1cc(C(=O)NCc2cccnc2)no1,-1.5%,45.0,4.9%,-8.5%
O=C(Cn1c(CO)nc2ccccc21)NCc1ccc2c(c1)OCO2,-2.7%,/,-4.4%,/
CCOc1ccc(NC(=O)CCS(=O)(=O)c2ccc3c(c2)CCCN3C(C)=O)cc1,7.2%,-13.1,18.9µM*,-5.1%
CCOC(=O)C1(CCCc2ccccc2)CCN(C(=O)c2cncs2)CC1,1.3%,/,5.62µM*,/
CCOC(=O)c1sc(NC(=O)C2CCCO2)c(C(=O)OCC)c1C (centres undefined),?,19.1,8.91µM*,?
Cc1nn(CCCC(=O)N2CCc3ccccc3C2)c(=O)c2cc3sccc3n12,-5.4%,-9.8,0.2%,-18.6%
O=C(NCCCNc1ccc([N+](=O)[O-])cc1)C(F)(F)F,5.2%,24.8,?,20µM*
COCCn1c(=O)c(-c2ccc(OC)cc2)nc2cnc(Oc3ccc(OC)cc3)nc21,/,/,?,-9.1%
CCOc1ccccc1C1C(C#N)=C(N)SC(N)=C1C#N,-3.1%,3.6,5.2%,-16.6%
Cc1c(C(=O)N(Cc2ccc(N(C)C)cc2)C2CCS(=O)(=O)C2)oc2ccccc12 (centres undefined),-10.9%,/,/,/
CC(=O)N1C(=O)/C(=C2\SC(=S)N(NS(=O)(=O)c3ccc(C)cc3)C2=O)c2ccccc21,?,/,12.6µM*,/
CC1=NN(C(=S)Nc2ccccc2)C(c2ccccc2)C1 (centres undefined),-21.4%,11.7,-11.6%,-3.3%
CC(C)(C)n1cnc(C(N)=O)c1N,3.2%,-7.9,10µM*,0.9%
COc1ccccc1NS(=O)(=O)c1ccc(Cl)c(NC(=O)c2sc3cc(Cl)ccc3c2Cl)c1,9.5%,/,3.8%,/
CCOc1cc(C2CC(=O)Nc3cc(C)c(C)cc32)ccc1O (centres undefined),5.0%,-139.2*,5.0%,-2.2%
O=C1CC(Nc2ccc(N3CCOCC3)cc2)C(=O)N1CCc1ccccc1 (centres undefined),-29.6%,5.1,25.1µM*,-9.6%
CCC1CCCCN1CC(=O)Nc1cc(C)nn1-c1nc(C)cc(C)n1 (centres undefined),-1.4%,?,14.1µM*,-13.0%
CCOC(=O)/C(=C/Nc1ccc(F)c(F)c1)[N+](=O)[O-],4.3%,/,/,/
SMILES,KDM4E inh,PNC inhibitor,ALDH1A1 block,HPGD block
CC1(OC(=O)C2CCCC2)C(=O)C=C2C=C3CCCN3C=C2C1=O (centres undefined),-15.3%[11.4 µM],/,10.1%[13.5 µM],-16.1%
Cc1cnc(CNc2ncnc3ccc(-c4ccccc4C(F)(F)F)cc23)cn1,/,/,-3.5%,/
Cc1cc(OCC(=O)NCC(C)C)cc(C)c1Br,8.1%,14.1,?,14.1µM*
O=S(=O)(c1ccc(Br)s1)N1CCc2ccccc2C1,2.7%,-118.9*,-26.4%,-28.7%
O=C(CSc1ccccc1C(=O)NCc1ccccc1)NC1CCCCCCC1,0.1%,44.7,-9.8%,20µM*
CC(=O)N1CCC(=NNS(=O)(=O)c2ccc(C)c([N+](=O)[O-])c2)CC1,1.3%,-20.2,10µM*,-0.8%
N=C1C(c2nc3ccccc3[nH]2)=C(O)CN1c1ccc(CC(=O)O)cc1,-5.5%,-23.7,23.8µM*,-21.8%
Cc1nn(-c2ccccc2)c(C)c1/C=N/NC(=O)c1cc(C(C)(C)C)[nH]n1,-3.8%,-82.6*,?,-26.7%
COC(=O)[C@H]1C[C@H]2CC[C@H](O)C[C@H]2N1Cc1c(F)cccc1Cl,1.5%,/,0.5%,-3.3%
CCC(=O)Nc1cccc(-c2cc3ccccc3oc2=O)c1,-5.8%,/,-1.1%,/
Cc1cc([N+](=O)[O-])nn1CC(=O)NNC(=S)Nc1ccc([N+](=O)[O-])cc1,5.3%,45.7,22.4µM*,-20.1%
COc1ccc(Cn2c(O)c(/C=N/NC(=O)c3cccnc3)c3ccccc3c2=O)cc1,28.2µM*,/,?,/
COCCN1C(=O)C(O)=C(C(C)=O)C1c1ccc(F)cc1 (centres undefined),?,-17.1,14.1µM*,?
NCCNS(=O)(=O)c1cccc2cnccc12,-4.9%,/,-6.1%,1.9%
CN1C(=O)CC[C@@H]1c1cccnc1,?,/,-4.9%[20.9 µM],-5.6%
CC(C)CCN(C(=S)NC(=O)C1CCCCC1)c1c(N)n(Cc2ccccc2)c(=O)[nH]c1=O,2.9%,/,25.1µM*,/
CC(C)C(CC(=O)NCc1ccco1)c1ccco1 (centres undefined),-0.4%,34.9,?,14.1µM*
O=C(NCc1ccco1)c1c(F)cccc1Cl,3.5%,-18.9,-8.8%,14.1µM*
CCC(C)(C)NC(=O)c1ccc2c(c1)S(=O)(=O)c1ccccc1C2=O,-3.2%,?,3.55µM*,25.1µM*
COC(=O)/C=C\c1cc(O)ccc1O,31.6µM*,/,?,2.24µM*
CCn1nnnc1SCC(=O)c1cc(OC)ccc1OC,1.0%,-5.0,14.1µM*,-21.8%
CCOc1ccc(Br)cc1S(=O)(=O)Nc1cccc(S(=O)(=O)N(C)C)c1,-1.1%,-26.2,20µM*,-6.7%
CC/C(=N/NC(=O)c1ccc(Br)o1)c1ccc(Cl)cc1,1.2%,?,-0.1%,-13.7%
O=C(NCc1ccc(F)cc1)c1ccc(CNc2c(N3CCOCC3)c(=O)c2=O)cc1,-1.6%,/,/,/
O=C(O)c1cc(S(=O)(=O)N2CCOCC2)ccc1N1CCOCC1,3.7%,?,-1.5%,-0.6%
SMILES,KDM4E inh,PNC inhibitor,ALDH1A1 block,HPGD block
COc1ccc(NC(=O)C2=CCN(S(=O)(=O)c3ccccc3)CC2)cc1OC,-9.6%,/,/,/
Cc1nn(Cc2ccccc2)c(Cl)c1C(=O)OCc1nnc(-c2ccccc2)o1,-3.9%,-13.0,1.6%,12.6µM*
Cc1ccc(OCC(=O)Nc2ccc(N3CCN(C(=O)c4ccco4)CC3)cc2)cc1,0.5%,/,-11.1%,/
Cn1c(=O)n2n(c1=O)[C@H]1[C@H](O)[C@H]3O[C@@H]3/C(=N/OC[C@@H](O)COCc3ccco3)[C@@H]1CC2,/,/,2.7%[13.5 µM],/
COc1ccc(OC)c2[nH]c(=O)c(CCNC(=O)Cc3cccs3)cc12,?,/,-1.1%,/
CCOC(=O)N1CCN(C(=O)CN(C2CCCCC2)S(=O)(=O)c2ccc(C)cc2)CC1,-5.9%,?,7.08µM*,1.3%
